Screening results from PubChem.
Pol iota inh – blocks human DNA polymerase iota activity; Q9UNA4; hit rate 1% among 390,000; AID 588590; Pol iota fluorescent replication assay, 10 min; Potency, µM (titrated, usually from 115 µM), for inactives: top-dose activity, negative = inhibition, most hits filed as inhibitors; also: potency is read from the fitted curve at half-maximal effect
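Fluorescent replication assay read twice, at 0 min and 10 min after adding 50 nM (final) substrate. Enzyme (10 nM) and compounds were first incubated 15 min at room temperature; enzyme-free buffer wells were negative controls.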
POLB inh – DNA polymerase beta (human) inhibition | Pol beta primer extension/strand displacement, fluorescence kinetic | Potency, µM (titrated, usually from 114 µM), inactives show top-dose activity change, negative = inhibition, actives largely listed as inhibitors | hit rate 1.3% among 340,000; also: potency is read from the fitted curve at half-maximal effect; % is scaled to controls: 0 for no effect and ±100 for the full control effect
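Curves were derived by four-parameter Hill fits of normalized qHTS data. The kinetic fluorescent primer-extension read was taken at 0 and 10 min after 50 nM substrate, following a 15 min room-temperature preincubation of 10 nM enzyme with compounds.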
APEX1 inh – inhibitors of human APE1 endonuclease. P27695. recombinant APE1, TAMRA/BHQ-2 abasic DNA cleavage fluorescence. Potency, µM (highest dose often 65.8 µM), inactives show top-dose activity change, negative = inhibition, usual class: inhibitors. hit rate 0.35% among 350,000. AID 2517;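 also: potency is read from the fitted curve at half-maximal effect; plate controls were vehicle for no effect and reference inhibitor for full effect; nearly all actives have a fitted effect of over 55% in size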
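Step 1: APE1 (0.75 nM) with compound, 15 min RT. Step 2: add 50 nM fluorophore/quencher THF duplex. Step 3: three fluorescence reads 60 s apart (525/598 nm); read 3 minus read 1 = reaction progress.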
Pol eta inh-1 – inhibitors of human DNA polymerase eta. Q9Y253. recombinant Pol eta, fluorescent DNA replication assay. Potency, µM (top dose mostly 114 µM), for the others: top-dose activity change, negative = inhibition, usual class: inhibitors. hit rate 1.2% among 390,000; also: potency is read from the fitted curve at half-maximal effect; % is scaled to controls: 0 for no effect and ±100 for the full control effect
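Pol eta (10 nM) was preincubated with compounds for 15 min at room temperature, after which fluorescent replication substrate (50 nM final) was added to start the reaction. Fluorescence was read kinetically at 0 and 10 min.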
GLS inhibitor – inhibitors of human glutaminase (GLS). hit rate 0.21% among 410,000. Potency, µM (top dose mostly 45.5 µM), for inactives: at the highest dose activity change, negative = inhibition, actives largely listed as inhibitors. GLS enzymatic activity, qHTS titration; also: potency is read from the fitted curve at half-maximal effect; % is scaled to controls: 0 for no effect and ±100 for the full control effect
Target sequence (O94925 whole entry, looked up): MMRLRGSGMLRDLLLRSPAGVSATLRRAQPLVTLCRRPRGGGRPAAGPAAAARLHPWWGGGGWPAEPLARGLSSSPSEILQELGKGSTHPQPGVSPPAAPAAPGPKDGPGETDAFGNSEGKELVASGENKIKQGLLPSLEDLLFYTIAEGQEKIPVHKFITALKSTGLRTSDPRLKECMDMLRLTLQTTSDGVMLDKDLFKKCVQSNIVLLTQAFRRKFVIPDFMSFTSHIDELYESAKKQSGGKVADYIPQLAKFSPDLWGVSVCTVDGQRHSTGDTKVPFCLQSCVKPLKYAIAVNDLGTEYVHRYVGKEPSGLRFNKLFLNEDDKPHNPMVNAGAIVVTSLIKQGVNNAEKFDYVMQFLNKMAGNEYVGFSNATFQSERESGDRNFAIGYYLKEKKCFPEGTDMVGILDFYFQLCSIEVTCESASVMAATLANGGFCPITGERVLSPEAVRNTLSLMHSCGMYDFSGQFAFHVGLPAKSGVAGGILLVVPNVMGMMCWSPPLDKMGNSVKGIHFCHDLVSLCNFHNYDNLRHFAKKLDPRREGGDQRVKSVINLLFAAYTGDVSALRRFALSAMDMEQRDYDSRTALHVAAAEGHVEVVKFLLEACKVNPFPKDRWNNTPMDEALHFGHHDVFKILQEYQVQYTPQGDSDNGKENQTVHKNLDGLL
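hKGA; 45 mM KH2PO4 pH 8.2 + 0.02% Tween-20; cpd via pin tool; 1 mM Gln soln; GluOx/HRP/Amplex Red; RT 30 min; fluor. t0 & final.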
Pol kappa inh-1 – DNA polymerase kappa (human) inhibition | purified Pol kappa, fluorescent DNA synthesis assay, 10 min | Potency, µM (top dose mostly 107 µM), without a hit: at the top dose activity, negative = inhibition, usual class: inhibitors | hit rate 0.53% among 400,000 | AID 588579; also: potency is read from the fitted curve at half-maximal effect; % is scaled to controls: 0 for no effect and ±100 for the full control effect
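Readout: fluorescence, taken kinetically at 0 and 10 min. Conditions: 10 nM Pol kappa, 15 min RT compound preincubation, 50 nM substrate final. Controls: enzyme-free buffer wells.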
PGK validate – validation of Trypanosoma brucei phosphoglycerate kinase inhibitors. shares compounds with Pol kappa inh-1. TbPGK coupled GAPDH assay, Kinase-Glo luminescence. Potency, µM (doses to about 57.5 µM), for the others: at the highest dose activity change, negative = inhibition, most hits filed as inhibitors. hit rate 79% among 500; also: potency is read from the fitted curve at half-maximal effect; % is scaled to controls: 0 for no effect and ±100 for the full control effect; nearly all actives have a fitted effect of over 65% in size
POLI cherry-pick – Human Pol iota inhibitor confirmatory assay. shares compounds with Pol kappa inh-1. Pol iota primer extension, TAMRA/BHQ fluorescence. Potency, µM, most hits filed as inhibitors. hit rate 77% among 1,500. AID 720496; also: potency is read from the fitted curve at half-maximal effect
GALK confirm – confirmation of human galactokinase (GALK) inhibitors; shares compounds with Pol eta inh-1; purified GALK, Kinase-Glo ATP depletion luminescence; Potency, µM (titrated, usually from 115 µM), without a hit: at the top dose activity, negative = inhibition, actives largely listed as inhibitors; hit rate 70% among 150; AID 2015
GALK redox cs – generates H2O2 by redox cycling, flagging GALK artifacts. shares compounds with Pol eta inh-1. Phenol red-HRP H2O2 redox cycling, absorbance 600 nm. Potency, µM (titrated, usually from 115 µM), for inactives: at the highest dose activity change, negative = H2O2 signal, hits mostly inhibitors. hit rate 40% among 150
HEK293 tox – reduces HEK-293 cell viability in GALK counter-screen. hit rate 10% among 170. HEK-293 viability, ATP luminescence (CellTiter-Glo), 24/48 h. shares compounds with Pol eta inh-1. Potency, µM (highest dose often 46.1 µM), for the others: top-dose activity change, negative = cytotoxicity, actives largely listed as inhibitors; also: potency is read from the fitted curve at half-maximal effect; % is scaled to controls: 0 for no effect and ±100 for the full control effect
Pol kappa inh-2 – confirmation of human DNA polymerase kappa inhibitors; shares compounds with Pol eta inh-1; Potency, µM, usual class: inhibitors; AID 720501; hit rate 76% among 920; purified Pol-kappa, fluorescent strand-displacement substrate; also: potency is read from the fitted curve at half-maximal effect
Pol eta inh-2 – Pol eta (human) inhibition, cherry-pick confirmation | Potency, µM, hits mostly inhibitors | shares compounds with Pol eta inh-1 | Pol eta primer extension, TAMRA/BHQ fluorescence, 10 min | AID 720502 | hit rate 64% among 2,600; also: potency is read from the fitted curve at half-maximal effect
Active calls of the source: *; ? = inconclusive; nt = not tested or not shown; [ ] = dose if it differs, or a comment. In the library only some 2.4% were active in any assay of this set; here they are far more common. Calls follow the shape of the dose curve; as a rule, active = well fitted curve in the direction sought with a large enough effect; inconclusive = small, poorly fitted or top-dose-only effect, or another doubt; inactive = no such curve, though single readings can be large; an effect the other way counts as inactive or inconclusive.

SMILES | Pol iota inh | POLB inh | APEX1 inh | Pol eta inh-1 | GLS inhibitor | Pol kappa inh-1 | POLI cherry-pick | Pol eta inh-2 | others
O=C(O)CCN1C(=O)/C(=C\c2ccncc2)SC1=S | 46% | 1% | 14% | 2% | 3% | 8% | nt | nt
CCCCN(C(=O)c1cc2c(s1)CCC2)c1c(N)n(CC(C)C)c(=O)[nH]c1=O | 45µM* | nt | 7% | ? | 0% | 79µM* | ? | ?
O=C(Nc1ccc(-c2nc3ccc(NC(=O)c4cccs4)cc3[nH]2)cc1)c1cccs1 | 20µM* | 10µM* | ? | ? | -4% | ? | 38* | 67*
COc1cc(/C=C2\SC(=O)N(CC(=O)Nc3cccc(C)c3)C2=O)cc([N+](=O)[O-])c1O | ? | 8% | 4% | 22µM* | -1% | -17% | 75* | 48* | PGK validate=?
N#C/C(=C\c1ccco1)c1nc2ccccc2s1 | 110% | 2% | -10% | -19% | -16% | -6% | nt | nt
Cc1oc(-c2ccc(Cl)cc2)cc1-c1nn2c(-c3ccoc3C)nnc2s1 | ? | 3.5µM* | ? | 4.5µM* | -11% | ? | ? | 76*
O=C1c2cccc(NCCCNCCO)c2C(=O)c2cccc(NCCCNCCO)c21 | 45µM* | nt | nt | 4.5µM* | 10% | 32µM* | 19* | 38* | Pol kappa inh-2=17*
O=C(COC(=O)Cc1cccc(C(F)(F)F)c1)NCc1ccco1 | ? | nt | ? | 5µM* | ? | 45µM* | 60* | 30* | Pol kappa inh-2=24*
CCOc1ccc2[nH]c(=O)c(C(c3nnnn3Cc3ccco3)N3CCN(C)CC3)cc2c1 (stereo unspecified) | 68% | 2% | ? | -20% | 9% | 9% | nt | nt | GALK confirm=-6%;GALK redox cs=3%;HEK293 tox=0%
Cc1cccc(CNc2ncnc3ccc(-c4ccoc4)cc23)c1 | -10% | nt | -9% | -11% | -9% | 4% | nt | nt | GALK confirm=?;GALK redox cs=-4%;HEK293 tox=3%
COc1cccc(-c2ccc3nnc(SCC(=O)Nc4ccc(NC(C)=O)cc4)n3n2)c1 | ? | nt | 20% | ? | -16% | -11% | ? | ?
CCOC(=O)C1CCCN(C(=O)c2cc(-c3ccco3)nc3ccccc23)C1 (stereo unspecified) | 3.5µM* | nt | 8.4µM* | 3.2µM* | 13µM* | 22µM* | 19* | 19* | PGK validate=10µM*;Pol kappa inh-2=9.5*
Cc1ccccc1NS(=O)(=O)c1ccc2[nH]cc(C(=O)NCCc3ccccc3)c(=O)c2c1 | ? | 45µM* | -41% | 32µM* | ? | -9%[60.1 µM] | ? | 48*
CCCc1nnc(SCC(=O)Nc2ccccc2F)o1 | 103% | 0% | 38% | -13% | 3% | 4% | nt | nt
CC1COCC(C)N1C1=C(Cl)C(=O)c2ccccc2C1=O (stereo unspecified) | 8.9µM* | nt | nt | -15% | ? | -8% | 42* | 27*
CCCCCCCOc1ccc(C2CC(=O)N(C)C2=O)cc1 (stereo unspecified) | 51% | 1% | -4% | -14% | -11% | -15% | nt | nt
Cc1ccc(-c2nnc(Nc3cccc(Cl)c3)c3ccccc23)cc1S(=O)(=O)N1CCCCC1 | -1% | 1% | nt | 2% | 3% | -5% | nt | nt
COc1cc(/C=C2\SC(c3ccc(C)cc3)=NC2=O)cc(OC)c1OC | 7% | 4% | -5% | -9% | -7% | -6% | nt | nt
COc1ccc(CCNC(=O)c2ccc(OCc3c(C)noc3C)cc2)cc1OC | -7% | nt | -2% | -9% | 3% | 7% | nt | nt
Cc1ccc(C(=O)Nc2cccc(C(F)(F)F)c2)cc1Nc1cncnc1 | ? | 10% | 29% | -18% | -4% | 0% | nt | nt
O=C(Nc1cc([N+](=O)[O-])ccc1O)c1cccc(C(=O)Nc2cc([N+](=O)[O-])ccc2O)c1 | 16% | -1% | ? | ? | 3% | -25% | nt | ?
COCCN(C(=O)c1cc2c(s1)CCC2)c1c(N)n(CC(C)C)c(=O)[nH]c1=O | 20µM* | nt | -7% | 8.9µM* | ? | 45µM* | 21* | 48* | Pol kappa inh-2=19*
O=C(Cn1c(=O)ccc2cc(S(=O)(=O)N3CCCC3)ccc21)Nc1ccc(Cl)cc1 | 15% | -17% | nt | -13% | -11% | -6%[60.1 µM] | nt | nt
CCOc1ccc(C(=O)NCCn2cc(SCC(=O)Nc3ccc4c(c3)OCCO4)c3ccccc32)cc1 | -18% | 37% | nt | -17% | 14% | -1% | nt | nt
COC(=O)c1ccc(OC(=O)c2cccnc2SC)cc1 | 30% | 15% | -5% | -4% | -23% | -5% | nt | nt
Nc1nc(Sc2ccc([N+](=O)[O-])c3nonc23)c2[nH]cnc2n1 | 3.2µM* | nt | nt | ? | ? | 18µM* | 21* | 30* | PGK validate=18µM*;Pol kappa inh-2=15*
CN(C)c1ccc(-c2cc[nH]c(=O)c2N)cc1 | nt | nt | nt | nt | nt | nt | ? | nt
CCOC(=O)C(C)On1c(-c2ccccc2)nc2ccc([N+](=O)[O-])cc21 (stereo unspecified) | -8% | 10% | 9% | -2% | -1% | -9% | nt | nt
